Measurements: PubChem BioAssay (Tox21)
Records with an inconclusive call do not appear. Calls of active or inactive are those of the source. Unless noted, calls follow the shape of the full dose curve.

What was measured:
[1] = Nuclear factor erythroid 2-related factor 2/antioxidant responsive element (Nrf2/ARE) small molecule agonists: qHTS cell viability counter screen in human keratinocytes (AID 1919968; active = well fitted curve in the direction sought with a large enough effect in the repeat runs; an effect the other way counts as inactive or inconclusive; also: nearly all actives have a fitted effect of over 55% in size; also: potency is read from the fitted curve at half-maximal effect)
Outline: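 Cells of the KeratinoSens line were plated at 1,500 per well and left for 5 h before compound transfer from DMSO stocks. After a 23 h incubation (37 C, 5% CO2), CellTiter-Fluor was added. Signal was taken as fluorescence intensity 1 h later.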

[2] = Nuclear factor erythroid 2-related factor 2/antioxidant responsive element (Nrf2/ARE) small molecule agonists: luciferase reporter gene qHTS assay in human keratinocytes (AID 1919969); also: nearly all actives have a fitted effect of over 35% in size; also: potency is read from the fitted curve at half-maximal effect
[3] = target: Gonadotropin-releasing hormone receptor (Homo sapiens) (UniProt P30968); test: Human gonadotropin-releasing hormone receptor (GnRHR) small molecule agonists, calcium flux assay in GnRHR-HEK293 cells (AID 1920063); also: nearly all actives have a fitted effect of over 35% in size
Outline: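 Compounds dissolved in DMSO are pin-transferred onto dye-loaded GnRHR-HEK293 cells, which were seeded 18 h before at 37 C/5% CO2. Calcium signal is read as fluorescence intensity at 1 s intervals for 3 min.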

[4] = target: KiSS-1 receptor (Homo sapiens) (UniProt Q969F8); test: Human kisspeptin (KISS1R) small molecule agonists, calcium flux assay in KISS1R-HEK293 cells (AID 1920064; active = well fitted curve in the direction sought with a large enough effect in the repeat runs; an effect the other way counts as inactive or inconclusive)
Outline: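 Cell line: HEK293, stable human KISS1R. Dye loading 1 h at 37 C after 18 h culture. Read: kinetic fluorescence, 480/540 nm, 3 min at 1 s intervals.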

[5] = G protein-coupled receptor (GPCR) small molecule agonists, calcium flux assay: HEK293 wild type cell line counter screen (AID 1920065)
Outline: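 Tox21 10K compounds, 15 concentrations each in triplicate, pin-transferred in DMSO onto dye-loaded cells; kinetic read at 480/540 nm for 3 min, 1 s intervals.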

[6] = p53 small molecule agonists, cell-based qHTS assay with human liver microsomes (AID 1963577)
Outline: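 p53RE-bla reporter cells were pre-incubated 5 h at 37 C, then treated with compounds plus human liver microsomes (0.5 mg/mL final) and NADPH (0.5 mg/mL final) for 16 h at 37 C. Beta-lactamase activity was read by LiveBLAzer fluorescence after 2 h at room temperature.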

[7] = p53 small molecule agonists, cell-based qHTS assay with rat liver microsomes (AID 1963578)
Outline: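 p53RE-bla cells were exposed to compounds together with rat liver microsomes (0.5 mg/mL final) and NADPH (0.5 mg/mL final) for 16 h at 37 C, then read by LiveBLAzer beta-lactamase fluorescence after 2 h at room temperature.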

[8] = p53 small molecule agonists, cell-based qHTS assay with human liver microsomes: qHTS cell viability counter screen (AID 1963579); also: nearly all actives have a fitted effect of over 45% in size
Outline: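 p53RE-bla cells (4,000/well) were pre-incubated 5 h at 37 C, then given compounds in DMSO plus human liver microsomes (0.5 mg/mL final) and NADPH (0.5 mg/mL final) for 16 h at 37 C. Viability was read by CellTiter-Glo luminescence.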

[9] = p53 small molecule agonists, cell-based qHTS assay: qHTS cell viability counter screen (AID 1963581); also: nearly all actives have a fitted effect of over 45% in size
Outline: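 ATP content measured by luminescence in HCT-116 p53RE-bla cells treated 16 h at 37 C, same wells as the reporter screen.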

[10] = p53 small molecule agonists, cell-based qHTS assay (AID 1963582; active = well fitted activation curve with a large enough effect in the signal ratio in the repeat runs, not every such curve was filed as active; the % refers to the signal ratio)
Outline: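 16 h compound exposure (37 C) of p53 response element–bla cells, preceded by 5 h recovery at 37 C/5% CO2; read-out via LiveBLAzer B/G FRET substrate, 2 h RT, fluorescence intensity.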

[11] = target: 5-hydroxytryptamine receptor 2A (Homo sapiens) (UniProt P28223); test: 5-hydroxytryptamine receptor 2A (HTR2A) small molecule antagonists, cell-based qHTS assay (AID 1963586); also: nearly all actives have a fitted effect of over 45% in size
Outline: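 CHO cells stably expressing human HTR2A were plated for 18 h at 37 C, then loaded with calcium dye for 1 h. Compounds were preincubated 5 min at room temperature before DOI (4 nM solution) was added. Kinetic fluorescence was read for 3 min.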

[12] = target: Muscarinic acetylcholine receptor M1 (Homo sapiens) (UniProt P11229); test: Cholinergic receptor muscarinic 1 (CHRM1) small molecule antagonists, cell-based qHTS assay (AID 1963588); also: nearly all actives have a fitted effect of over 40% in size
Outline: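 Compounds were tested at 15 concentrations in three independent runs. Dye-loaded CHRM1-CHO cells were exposed 5 min at room temperature before stimulation by acetylcholine added at 50nM. Intracellular calcium was read kinetically on FDSS for 3 min.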

[13] = target: Muscarinic acetylcholine receptor M1 (Homo sapiens) (UniProt P11229); test: Cholinergic receptor muscarinic 1 (CHRM1) small molecule agonists, cell-based qHTS assay (AID 1963589); also: nearly all actives have a fitted effect of over 35% in size
Outline: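 Homogeneous fluorescence calcium flux, agonist mode. Human M1-expressing CHO cells; compound dosed at 15 concentrations, three independent runs; signal sampled every 1 sec.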

[14] = cAMP Responsive Elements (CRE) small molecule agonists, cell-based qHTS assay (AID 1963590)
Outline: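 HEK 293T cells stably bearing CRE-bla were plated at 2,000 cells per well and rested 18 h. Compounds, positive controls or DMSO were added for 3 h at 37 C. LiveBLAzer B/G substrate was then loaded for 2 h at room temperature.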

[15] = target: Beta-2 adrenergic receptor (Homo sapiens) (UniProt P07550); test: Adrenergic beta2 receptor (ADRB2) small molecule antagonists, cell-based qHTS assay (AID 1963592); also: series mostly up to about 92 µM; nearly all actives have a fitted effect of over 50% in size
Outline: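 Assay format: CHO-ADRB2 cells, 18-20hr seeding at 37C/5% CO2, then compound plus 1nM isoproterenol agonist mix for 0.5hr RT. Homogeneous time-resolved fluorescence cAMP detection after 1hr, expressed as 665/615 nm ratio.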

[16] = target: Beta-2 adrenergic receptor (Homo sapiens) (UniProt P07550); test: Adrenergic beta2 receptor (ADRB2) small molecule agonists, cell-based qHTS assay (AID 1963593);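 also: CHO cells stably overexpressing human ADRB2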
Outline: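 CHO cells stably over-expressing ADRB2 were plated overnight at 37C, then dosed with compounds plus a stimulation mix containing 100uM IBMX and 25uM Ro-20-1724 for 0.5hr at room temperature. cAMP was measured by HTRF competition, 1hr.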

[17] = target: D(2) dopamine receptor (Homo sapiens) (UniProt P14416); test: Dopamine D2 receptor (DRD2) small molecule agonists, cell-based qHTS assay (AID 1963594); also: nearly all actives have a fitted effect of over 35% in size
Outline: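 HEK293 cells stably expressing human DRD2, pre-treated with PDE inhibitor Ro20-1724 (0.1 mM final) and compound 10 min at room temperature, then stimulated with NKH477 (200nM […]) for 30 min. cAMP read by HTRF (665/620 nm).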

[18] = target: D(2) dopamine receptor (Homo sapiens) (UniProt P14416); test: Dopamine D2 receptor (DRD2) small molecule antagonists, cell-based qHTS assay (AID 1963595; active = well fitted inhibition curve with a large enough effect in the signal ratio in the repeat runs, with a control signal flat; the % refers to the signal ratio)
Outline: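 Stable D2 receptor HEK293 line, 24 h after seeding. Compound preincubated 10 min, then quinpirole (12 nM) with forskolin analogue NKH477 (200 nM), 30 min, room temperature. Detection by time-resolved FRET of cAMP.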

[19] = target: 5-hydroxytryptamine receptor 2A (Homo sapiens) (UniProt P28223); test: 5-hydroxytryptamine receptor 2A (HTR2A) small molecule agonists, cell-based qHTS assay (AID 1963587); also: nearly all actives have a fitted effect of over 30% in size
Outline: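 CHO cells stably expressing human HTR2A, plated 18 h, loaded with calcium dye 1 h at 37 C. Agonist mode: compounds added and intracellular calcium fluorescence recorded kinetically for 2 min at 1 sec intervals.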

[20] = cAMP Responsive Elements (CRE) small molecule antagonists, cell-based qHTS assay (AID 1963591; active = well fitted inhibition curve with a large enough effect in the signal ratio in the repeat runs, not every such curve was filed as active; the % refers to the signal ratio)
Outline: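 First, CRE-bla HEK293T cells settled 18 h at 37 C. Next, compound and 0.25 uM final NKH477 were applied for 3 h. Last, LiveBLAzer B/G substrate was loaded for 2 h at room temperature.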

Measured: Potency

Sequence of KiSS-1 receptor (Homo sapiens) (Q969F8 whole entry, looked up): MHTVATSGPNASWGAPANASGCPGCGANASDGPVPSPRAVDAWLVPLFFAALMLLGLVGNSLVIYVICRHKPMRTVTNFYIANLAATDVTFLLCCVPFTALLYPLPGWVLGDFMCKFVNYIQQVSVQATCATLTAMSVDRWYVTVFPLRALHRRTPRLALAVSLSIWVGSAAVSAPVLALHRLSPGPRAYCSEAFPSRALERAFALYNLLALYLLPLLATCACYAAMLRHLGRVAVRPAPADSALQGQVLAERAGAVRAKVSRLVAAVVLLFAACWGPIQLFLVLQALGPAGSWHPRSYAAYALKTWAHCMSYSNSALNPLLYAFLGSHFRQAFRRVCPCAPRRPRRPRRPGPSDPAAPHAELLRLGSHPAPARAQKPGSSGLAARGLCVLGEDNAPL
Sequence of 5-hydroxytryptamine receptor 2A (Homo sapiens) (P28223 whole entry, looked up): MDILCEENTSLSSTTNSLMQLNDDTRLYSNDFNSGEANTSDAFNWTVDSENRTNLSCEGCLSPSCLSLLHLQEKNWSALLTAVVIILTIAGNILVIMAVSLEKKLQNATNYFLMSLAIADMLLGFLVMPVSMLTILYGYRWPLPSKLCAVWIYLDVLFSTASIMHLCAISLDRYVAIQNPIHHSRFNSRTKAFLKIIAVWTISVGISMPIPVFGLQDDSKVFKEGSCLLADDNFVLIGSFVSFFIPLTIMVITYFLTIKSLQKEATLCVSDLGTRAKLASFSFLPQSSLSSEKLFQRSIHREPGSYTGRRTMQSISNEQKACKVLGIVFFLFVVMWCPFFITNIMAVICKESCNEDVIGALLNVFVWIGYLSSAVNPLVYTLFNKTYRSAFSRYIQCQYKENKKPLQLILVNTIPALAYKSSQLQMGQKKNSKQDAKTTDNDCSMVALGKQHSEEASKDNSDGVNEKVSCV
Sequence of D(2) dopamine receptor (Homo sapiens) (P14416 whole entry, looked up): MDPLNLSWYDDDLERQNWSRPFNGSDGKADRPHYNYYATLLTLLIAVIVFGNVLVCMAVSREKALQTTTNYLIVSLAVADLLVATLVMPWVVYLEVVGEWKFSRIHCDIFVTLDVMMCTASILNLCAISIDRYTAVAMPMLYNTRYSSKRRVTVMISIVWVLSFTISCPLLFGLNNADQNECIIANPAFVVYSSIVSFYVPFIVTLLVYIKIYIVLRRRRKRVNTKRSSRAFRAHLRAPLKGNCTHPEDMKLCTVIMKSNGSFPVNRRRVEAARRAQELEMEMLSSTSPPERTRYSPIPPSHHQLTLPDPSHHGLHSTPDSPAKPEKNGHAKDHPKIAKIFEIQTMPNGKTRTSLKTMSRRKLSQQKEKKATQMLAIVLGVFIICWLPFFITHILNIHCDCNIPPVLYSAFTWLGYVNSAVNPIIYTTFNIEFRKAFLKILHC
Sequence of Gonadotropin-releasing hormone receptor (Homo sapiens) (P30968 whole entry, looked up): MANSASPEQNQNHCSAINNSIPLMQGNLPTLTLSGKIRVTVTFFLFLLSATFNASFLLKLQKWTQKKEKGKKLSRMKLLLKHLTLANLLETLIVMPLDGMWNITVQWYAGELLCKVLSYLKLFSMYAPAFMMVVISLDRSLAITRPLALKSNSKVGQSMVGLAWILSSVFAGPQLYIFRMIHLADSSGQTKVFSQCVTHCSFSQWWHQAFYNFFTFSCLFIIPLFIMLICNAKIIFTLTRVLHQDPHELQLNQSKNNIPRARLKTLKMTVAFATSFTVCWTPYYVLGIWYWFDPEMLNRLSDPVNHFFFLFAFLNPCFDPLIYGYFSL
Sequence of Beta-2 adrenergic receptor (Homo sapiens) (P07550 whole entry, looked up): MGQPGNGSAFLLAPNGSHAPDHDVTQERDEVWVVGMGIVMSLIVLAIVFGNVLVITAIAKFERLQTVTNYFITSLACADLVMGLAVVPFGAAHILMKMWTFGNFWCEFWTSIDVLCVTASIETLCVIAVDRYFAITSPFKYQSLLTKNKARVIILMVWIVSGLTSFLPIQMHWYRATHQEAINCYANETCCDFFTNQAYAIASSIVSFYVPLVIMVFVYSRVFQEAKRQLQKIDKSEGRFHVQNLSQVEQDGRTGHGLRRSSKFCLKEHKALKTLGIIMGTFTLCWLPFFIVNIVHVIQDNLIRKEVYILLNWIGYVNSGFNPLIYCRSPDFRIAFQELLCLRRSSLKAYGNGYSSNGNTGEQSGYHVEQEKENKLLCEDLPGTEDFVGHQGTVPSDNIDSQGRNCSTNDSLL
Sequence of Muscarinic acetylcholine receptor M1 (Homo sapiens) (P11229 whole entry, looked up): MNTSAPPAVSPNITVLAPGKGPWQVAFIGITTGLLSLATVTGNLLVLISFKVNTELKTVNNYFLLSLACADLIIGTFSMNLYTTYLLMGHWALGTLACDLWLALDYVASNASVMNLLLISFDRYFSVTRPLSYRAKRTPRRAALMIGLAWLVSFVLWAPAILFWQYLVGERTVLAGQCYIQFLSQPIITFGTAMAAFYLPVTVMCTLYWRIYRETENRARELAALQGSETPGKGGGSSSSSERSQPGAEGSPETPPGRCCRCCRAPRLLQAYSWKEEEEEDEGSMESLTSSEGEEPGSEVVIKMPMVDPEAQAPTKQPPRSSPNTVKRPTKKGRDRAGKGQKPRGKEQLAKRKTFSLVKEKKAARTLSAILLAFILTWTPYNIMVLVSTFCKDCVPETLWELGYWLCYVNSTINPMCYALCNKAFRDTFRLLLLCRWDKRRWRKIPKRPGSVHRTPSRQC

CC(C)(C)c1n[nH]c(=S)n(N)c1=O
not listed: [19] | [20]
inactive: all other assays above

OCCN(CCO)c1ccccc1
not listed: [15] | [16]
inactive: all other assays above

Cc1ncc(CO)c(C=O)c1O
not listed: [16] | [20]
inactive: all other assays above

CC(C)=NNC(N)=S
active: [1] 30.6 µM | [2] 15.4 µM
not listed: [14]
inactive: all other assays above

C=C(C)CCCC
not listed: [12] | [16]
inactive: all other assays above

N#Cc1c(F)cccc1F
not listed: [11] | [17]
inactive: all other assays above

Nc1cc([N+](=O)[O-])cc(Cl)c1O
not listed: [16] | [17]
inactive: all other assays above
